# Inconclusive results are not listed. Where a call stands in place of a potency, no number is given. Activity calls are given as the source filed them. Calls come from the whole dose curve; as a rule, active = well fitted inhibition curve with a large enough effect; inconclusive = small, poorly fitted or top-dose-only effect; inactive = no such curve, though single readings can be large or run the other way.
# Test: NS1 protein of Zika virus - qHTS assay to identify small molecule inhibitors in human HEK 293 cells (AID 1347053); note: nearly all actives have a fitted effect of over 55% in size
# Conditions: HEK293 ZIKV MR766 infection, NS1 TR-FRET, 24 h; series mostly up to 46.1 µM
# From the text: National Center for Advancing Translational Sciences [NCATS]
# Johns Hopkins University School of Medicine
# The non-structural 1 (NS1) protein of zika virus is known to associate with the viral replication complex. This cell-based TR-FRET ZIKV NS-1 assay measures the increased NS-1 protein in human HEK 293 cells after a 24-hour Zika virus infection by a TR-FRET assay readout. A decrease in the Time-resolved fluorescence energy transfer (TR-FRET) signal in this assay by small molecule treatment indicates an inhibitory effect of the small molecule on the expression of Zika virus NS1 correlating with Zika virus replication.
# HEK 293 cells were cultured in EMEM (ATCC, Cat. # 30-2003) medium with 10% fetal bovine serum (GE healthcare Life Sciences, Cat. # SH30071.03), and 1% Pen/Strep (Gibco, Cat. # 15140-122). Cells were seeded in the assay plate and incubated at 37 C with 5% CO2 for 20 hours. Compounds were added to cells and incubated for one hour before addition of ZIKV MR766 strain solution to cells (MOI = 0.5). After an incubation at 37 C for 24 hours, the reagent mixture of TR-FRET ZIKV NS1 assay using two anti-ZIKV NS1 antibodies was added to assay plates. The TR-FRET signals in assay plates were measured using an Envision plate reader (PerkinElmer). Data were normalized by using the cell-containing wells without ZIKV as a negative control (0% NS-1) and wells containing ZIKV infected cells as a positive control (100% NS-1 level).
# Potency is the fitted concentration of half-maximal effect.
row,Structure (SMILES),Potency
1,Nc1ncnc2c1ncn2[C@@H]1O[C@@H](CO)[C@H](O)[C@H]1O,inactive
2,CNC1CCC(N(Cc2cccc(-c3ccncc3)c2)C(=O)c2sc3c(F)ccc(F)c3c2Cl)CC1 (stereo not given),10.5 µM (active)
3,O=C(O)Cc1cccc2ccccc12,inactive
4,CN(C)CCC(c1ccccc1)c1ccccn1 (stereo not given),inactive
5,N[C@H](CSC(c1ccccc1)(c1ccccc1)c1ccccc1)C(=O)O,inactive
6,COc1cccc([C@@H](C)NCCCc2ccccc2Cl)c1,inactive
7,O=C(O)c1ccc(-c2cc3cccnc3c(-c3ccc4nonc4c3)n2)cc1,23.5 µM (active)
8,COc1cc(O)c2c(c1)C(=O)c1cc(C)cc(O)c1C2=O,inactive
9,Clc1ccc(C(c2ccc(Cl)cc2)n2cc[n+](CC(OCc3ccc(Cl)cc3Cl)c3ccc(Cl)cc3Cl)c2)cc1 (stereo not given),11.8 µM (active)
10,O=C(O)CCc1nc(-c2ccccc2)c(-c2ccccc2)o1,inactive
11,C[C@H](NC(=O)C(=O)Nc1ccccc1C(C)(C)C)C(=O)N[C@@H](CC(=O)O)C(=O)COc1c(F)c(F)cc(F)c1F,inactive
12,O=C(NC1CCOCC1)c1ccc(-c2cc(-c3cn[nH]c3-c3ccccn3)ccn2)cc1,inactive
13,NC(=O)NN=Cc1ccc([N+](=O)[O-])o1,inactive
14,CCC(=O)NC[C@H](Cc1ccc(OCCc2nc(-c3ccccc3)oc2C)cc1)NC(C)=CC(=O)c1ccc(C(F)(F)F)cc1,16.6 µM (active)
15,O=C(Nc1ccccc1-c1cn2c(CN3CCNCC3)csc2n1)c1cnc2ccccc2n1,inactive
16,NC(=O)c1ccc2nc(-c3ccc(Oc4ccc(Cl)cc4)cc3)[nH]c2c1,inactive
17,c1ccc2c(-c3cnn4cc(-c5ccc(N6CCNCC6)cc5)cnc34)ccnc2c1,4.18 µM (active)
18,O=C(O)c1ccc(-c2c[nH]c3ncc(-c4ccccc4)cc23)cc1C1CCCC1,inactive
19,O=c1cc(-c2ccc(O)cc2)oc2cc(O)cc(O)c12,inactive
20,CC(=O)O[C@]1(C(C)=O)CC[C@H]2[C@@H]3C=C(Cl)C4=CC(=O)[C@@H]5C[C@@H]5[C@]4(C)[C@H]3CC[C@@]21C,inactive

row,Structure (SMILES),Potency
1,O=C(O)C=Cc1ccc(O)c(O)c1,inactive
2,Oc1ccc(C2CCN(c3ccnc4ccccc34)CC2)cc1O,inactive
3,OC[C@H]1O[C@@H](n2cnc3c2NC=NC[C@@H]3O)C[C@H]1O,inactive
4,CC=C(C)C(=O)O[C@H]1C(C)=C[C@]23C(=O)[C@@H](C=C(CO)[C@@H](O)[C@]12O)[C@H]1[C@@H](C[C@H]3C)C1(C)C,11.8 µM (active)
5,O=C(Nc1c(Cl)cncc1Cl)c1ccc(OC(F)F)c(OCC2CC2)c1,inactive
6,CC(C)(C)COc1ccc(-n2cc(C(=O)O)cn2)cc1C#N,inactive
7,CN(C)Cc1cccc(N=C(c2ccccc2)c2c(O)[nH]c3cc(C(=O)N(C)C)ccc23)c1,inactive
8,Clc1ccc(-c2nc3sccn3c2C=NOCc2ccc(Cl)c(Cl)c2)cc1,inactive
9,O=c1c(O)c(-c2ccc(O)cc2)oc2cc(O)cc(O)c12,inactive
10,CC(C)[C@H](CO)Nc1nc(Nc2ccc(C(=O)O)c(Cl)c2)c2ncn(C(C)C)c2n1,inactive
11,Cn1c(N2CCCCS2(=O)=O)nc(C(=O)NCc2ccc(F)cc2)c(O)c1=O,inactive
12,O=C1NC(=O)C(c2ccccc2)(c2ccccc2)N1,inactive
13,O=C(N[C@@H](c1ccccc1)[C@@H]1CCCCN1)c1cccc(C(F)(F)F)c1Cl,inactive
14,CN(C)CCC=C1c2ccccc2COc2ccc(CC(=O)O)cc21,inactive
15,CN(C)c1cc(NC(=O)CNC(C)(C)C)c(O)c2c1C[C@@H]1C[C@H]3[C@H](N(C)C)C(=O)C(C(N)=O)=C(O)[C@@]3(O)C(=O)C1=C2O,inactive
16,NS(=O)(=O)c1ccc(NC2=CC(=O)c3ccccc3C2=O)cc1,inactive
17,COc1cc2c(cc1OC)CN(CCc1ccc(NC(=O)c3cc(OC)c(OC)cc3NC(=O)c3cnc4ccccc4c3)cc1)CC2,inactive
18,Cc1ccc(C(=O)Nc2cccc(C(F)(F)F)c2)cc1Nc1nc(-c2cccnc2)nc2c1cnn2C,14.8 µM (active)
19,CO[C@H]1C=CO[C@@]2(C)Oc3c(C)c(O)c4c(O)c(c5c(c4c3C2=O)NC2(CCN(CC(C)C)CC2)N=5)=NC(=O)C(C)=CC=C[C@H](C)[C@H](O)[C@@H](C)[C@@H](O)[C@@H](C)[C@H](OC(C)=O)[C@H]1C,inactive
20,CN(C)C1CCN(C(=O)c2ccc(NC(=O)Nc3nc(N4CCOCC4)nc(N4CCOCC4)n3)cc2)CC1,0.418 µM (active)

# Reference: PubChem BioAssay (NCATS)
